In the supplement of paper PMC9399229:
Several values for one entry are separate records, joined by “and”; a condition that tells them apart may be missing. Equal entries are not always repeated. Structures can show the parent of a compound that is named as a salt. Whole data set: some 1,900 compounds, median “relative cell viability (CellTiter-Glo), compound plus cabozantinib, relative to the cabozantinib arm (arm median 1.05; reference not stated)” near 1.1, cut for the lowest 2% near 0.15. Only a selection was taken, and the lowest values are over-represented in it overall.

Test system: Hep3B
Assay: relative cell viability (CellTiter-Glo), compound plus cabozantinib, relative to the cabozantinib arm (arm median 1.05; reference not stated) (fraction); higher = more viable cells (less growth inhibition)
Settings: cabozantinib 2 µM; 4 days

In order of falling relative cell viability:
1. COc1nc(-c2ccc3c(c2)OCO3)n(-c2ccc(NC(=O)CSc3ccccc3)cc2)n1 [SecinH3]  1.24
2. Cc1ccc(S(=O)(=O)n2c(N)nc3ccccc32)cc1 [ML130 (Nodinitib-1)]  1.2
3. Cc1ccc2c(=O)c3cccc(CC(=O)O)c3oc2c1C [DMXAA (Vadimezan)]  1.17
4. COC(=O)[C@H](CCSC)NC(=O)c1ccc(NC[C@@H](N)CS)cc1-c1ccccc1  1.16
5. CC(ONC(=O)c1cc(C(F)(F)F)cc(C(F)(F)F)c1)C(=O)Nc1ccc(Cl)cc1 (stereo unspecified)  1.15
6. O=C(O)Cc1cccc(OCCCN(Cc2cccc(C(F)(F)F)c2Cl)CC(c2ccccc2)c2ccccc2)c1  1.15
7. C[C@@H]1CC(=O)NN=C1c1ccc(NN=C(C#N)C#N)cc1 [Levosimendan]  1.15
8. O=c1cc(CN2CCOCC2)occ1OCCCCCSc1ccnc2cc(C(F)(F)F)ccc12  1.13
9. O=C(NC[C@H](O)CN1CCc2ccccc2C1)c1cc(NC2COC2)ncn1  1.13
10. O=C(O)c1ccccc1 [Benzoic Acid]  1.12
11. O=C(NC1CCOCC1)c1ccc(-c2cc(-c3c[nH]nc3-c3ccccn3)ccn2)cc1  1.12
12. C#C[C@]1(OC(C)=O)CC[C@H]2[C@@H]3CCC4=C[C@@H](OC(C)=O)CC[C@@H]4[C@H]3CC[C@@]21C [Ethynodiol diacetate]  1.12
13. C[C@H](CCC(=O)O)[C@H]1CC[C@H]2[C@@H]3C[C@H](O)[C@@H]4C[C@H](O)CC[C@]4(C)[C@H]3CC[C@]12C [Hyodeoxycholic acid (HDCA)]  1.11
14. O=C(Nc1ccccc1)c1ccccc1O [Salicylanilide]  1.1
15. Cc1cccc(-c2[nH]c(CNc3ccccc3F)nc2-c2ccc3ncnn3c2)n1  1.1
16. CC(C)N(CC[C@H](c1ccccc1)c1cc(CO)ccc1O)C(C)C  1.1
17. COc1ccc(C(=O)CC(=O)c2ccc(C(C)(C)C)cc2)cc1 [Avobenzone]  1.1
18. CC1(C)CNc2cc(NC(=O)c3cccnc3NCc3ccncc3)ccc21 [Motesanib Diphosphate (AMG-706)]  1.09
19. CC1CC(OC(=O)C(O)c2ccccc2)CC(C)(C)C1 (stereo unspecified) [Cyclandelate]  1.07
20. O=C(c1cccc(Cl)c1F)N1CCN(Cc2cccc(Nc3nccs3)n2)CC1  1.06
21. CN(C)CCOc1ccc(/C(=C(/CCCl)c2ccccc2)c2ccccc2)cc1 [Toremifene Citrate]  1.06
22. COc1ccc(C(=O)Nc2sc3c(c2C(N)=O)CCCC3)cc1OC  1.03
23. CCOC(=O)c1ccc(N2NC(=O)C(=Cc3ccc([N+](=O)[O-])o3)C2=O)cc1  1.02
24. O=C(Nc1cccc(Cl)c1)c1ccccn1  1.02
25. OC[C@H]1OC(O)[C@H](O)[C@@H](O)[C@@H]1O (stereo partly specified) [Dextrose]  1.01
26. CCOCC(O)COc1ccc(NC(=O)CC[S+](C)C)cc1 (stereo unspecified) [Suplatast Tosylate]  1
27. O=C(O)CCNC(=O)c1ccccc1 [Betamipron]  0.99
28. NC1(Cc2ccc(Cl)cc2)CCN(c2ncnc3[nH]ccc23)CC1  0.989
29. Cc1coc2c1C(=O)C(=O)c1c-2ccc2c1CCCC2(C)C [Tanshinone IIA]  0.985
30. Cc1nc2c([nH]1)-c1ccccc1N(C(=O)c1ccc(NC(=O)c3ccccc3-c3ccccc3)cc1)CC2 [Conivaptan HCl]  0.972
31. Nc1nc(N)c2nc(-c3cccc(O)c3)c(-c3cccc(O)c3)nc2n1  0.944
32. C=CC(=O)Nc1cccc(Nc2nc(Nc3ccc(NC4CN(CCF)C4)cc3OC)ncc2C(F)(F)F)c1  0.885
33. O=C(NOCC(O)CO)c1cc(Br)c(F)c(F)c1Nc1ccc(I)cc1F (stereo unspecified)  0.87
34. Cc1c(-c2ccc(O)cc2)n(Cc2ccc(OCCN3CCCCCC3)cc2)c2ccc(O)cc12 [Bazedoxifene HCl]  0.867
35. CNCc1ccc(C)c(NC(=O)c2ccc(Nc3nc(-c4ccccc4)c4ccccc4n3)cc2)c1  0.858
36. CNC(=O)c1ccccc1Sc1ccc2c(/C=C/c3ccccn3)n[nH]c2c1 [Axitinib]  0.715
37. Cn1cnc2c(F)c(Nc3ccc(Br)cc3F)c(C(=O)NOCCO)cc21  0.634
38. CN(C)Cc1ccc(S(=O)(=O)n2ccc(/C=C/C(=O)NO)c2)cc1 [Resminostat]  0.59
39. CC(C)CC(=O)Nc1n[nH]c2c1CN(C(=O)C1CCN(C)CC1)C2(C)C  0.431
40. CC(C)C[C@H](NC(=O)[C@H](Cc1ccccc1)NC(=O)c1cnccn1)B(O)O [Bortezomib (PS-341)]  0.396
41. N#Cc1c(Oc2ccc(F)c(NC(=O)Cc3cccc(C(F)(F)F)c3)c2)ccc2nc(NC(=O)C3CC3)sc12  0.227
42. O=C(NC[C@H](O)CO)c1ccncc1Nc1ccc(I)cc1F  0.201
43. CCNC(=O)c1noc(-c2cc(Cl)c(O)cc2O)c1-c1ccc(OC)cc1  0.183
44. O=C(NOC[C@H](O)CO)c1ccc(F)c(F)c1Nc1ccc(I)cc1F  0.183
45. Cc1ccc(NC(=O)C2(c3ccc4c(c3)OC(F)(F)O4)CC2)nc1-c1cccc(C(=O)O)c1 [VX-809 (Lumacaftor)]  0.168
46. CC(C=CC(=O)NO)=CC(C)C(=O)c1ccc(N(C)C)cc1 (stereo unspecified) [Trichostatin A (TSA)]  0.165
47. NC(=O)Nc1cc(-c2cccc(F)c2)sc1C(=O)N[C@H]1CCCNC1  0.162
48. Cc1nc(Nc2n[nH]c3c2CN(C(=O)N[C@H](CN(C)C)c2ccccc2)C3(C)C)c2sccc2n1  0.149
49. CCCCc1nc2cc(/C=C/C(=O)NO)ccc2n1CCN(CC)CC [Pracinostat (SB939)]  0.147
50. Cc1cc(C(=O)NOCCO)c(Nc2ccc(I)cc2F)n(C)c1=O  0.141
51. O=C(NOCCO)c1ccc2cncn2c1Nc1ccc(I)cc1F  0.133
52. COCC[n+]1c2c(n(Cc3cnccn3)c1C)C(=O)c1ccccc1C2=O [YM155 (Sepantronium Bromide)]  0.129
53. O=C(Nc1cc(C(F)(F)F)cc(C(F)(F)F)c1)c1cc(Cl)ccc1O  0.122
54. Clc1ccc(NN=C(c2ccccc2)c2ccccn2)nc1  0.087
55. CN(NC(=O)CC(=O)NN(C)C(=S)c1ccccc1)C(=S)c1ccccc1 [Elesclomol (STA-4783)]  0.00669

`O=C(NC1CCNCC1)c1n[nH]cc1NC(=O)c1c(Cl)cccc1Cl` was tested, and the relative cell viability was 0.158 and 0.144.
